Experimental findings from PubChem BioAssay AID1117267 (The Scripps Research Institute Molecular Screening Center, 2014) are described below.

SMILES strings stand for the structures. In all, about 92,000 compounds went through this assay and about 1,200 (1.3%) were called active. The entries come from a sample that favours actives as a whole. Values without a mark were called inactive.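 The calls were made as follows: active = activation above the mean of all tested compounds plus 3 SD (cut at about 9.5% in these data); inactive = the rest.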

The nature of this test: compounds raising TTR promoter-driven luciferase – cell-based, luminescence, SH-SY5Y, TTR promoter Gaussia luciferase, primary screen (AID 1117267).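 Also: cells exposed to compounds for one day before reading; 0% = median of all test compound wells on the plate.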 As to conditions: at 16.7 µM, stronger effect = higher value, 100% = recombinant luciferase protein wells.
With `C[C@H](NC(=O)C1CCN(S(=O)(=O)c2ccccc2)CC1)C(=O)NCc1ccccc1`, the activation was 10.2% (active). Next, `O=C(c1cccc(S(=O)(=O)N2CCCCCC2)c1)N1CCN(Cc2ccccc2)CC1`: -0.07%; `COc1cccc(OC)c1C(=O)OCC(=O)/C(C#N)=C(\C)N`: -0.74%; `O=C(C1=C(O)C(=O)N(CCOCCO)C1c1ccccn1)c1cccs1` (stereo not drawn): -0.44%.

For the compound `Cn1c(=O)c(=O)n(C)c2cc(S(=O)(=O)NCCN3CCN(c4ccccc4F)CC3)ccc21`, the activation is -0.31%.

Consider `C=CCN(Cc1nc(-c2cc(OC)c3c(c2)OCO3)oc1C)C1CCS(=O)(=O)C1` (stereo not drawn), for which the activation was -0.47%. The value for `O=C(Cn1cnc2ccccc21)Nc1ccccc1-c1ccccc1` was -1.54%. The value for `O=C(CCC(=O)c1cccs1)NC1CCCCCC1` was -2.1%; that for `CCOc1ccc(NC(=O)CSc2nc3ccccc3c(=O)n2Cc2cccs2)cc1` was 0.62%. The value for `O=C(c1ccc(Cl)c(Cl)c1)N1CCCC1` was 4.23%; that for `CC(=O)NC1(c2ccc(F)cc2)CCN(C(=O)c2c(F)cccc2F)CC1` was 0.91%; that for `N#Cc1ccc(CSc2nnc(-c3ccccn3)n2-c2ccc(Cl)cc2)cc1` was 28% (active). Turning to `O=C1CN(C(=O)COC(=O)/C=C/c2ccc(F)cc2)c2ccccc2N1`, the activation was 0.24%. As for `COc1ccc(CCNC(=O)C(Sc2ccccn2)c2ccccc2)cc1OC` (stereo not drawn), the activation is 1%. The value for `O=C(NNC(=O)c1ccc(-n2cncn2)c([N+](=O)[O-])c1)c1ccccc1` was -1.38%; that for `O=S(=O)(NCc1ccccc1Br)c1ccccc1Br` was 14% (active); that for `COc1ccc2[nH]c3c(=O)n(Cc4ccco4)cnc3c2c1` was 1.08%. The value for `Cc1cccc(C)c1NC(=O)CN1CCN(c2ccc(F)cc2)CC1` was 1.02%; that for `CCOCCn1c(-c2ccccc2)nc2ccccc21` was 0.16%. Next, `C=CCN(C(=O)Nc1ccc2c(c1)nc(C)n2C)c1ccccc1`: 5.19%; `Cc1cc(C)c2nc3nc(C)cc(C)c3c(N)c2c1`: 13.6% (active); `CN(CCc1ccccc1)C(=O)c1cccc(NC(=O)Cc2cccc(NC(=O)C3CCCN(C(=O)CCc4ccccc4)C3)c2)c1` (stereo not drawn): -4.56%. With `CCOC(=O)c1c(NC(=O)c2ccc(Br)o2)sc2c1CCCC2`, the activation is 12.3% (active). The value for `Cc1ccc(NC(=O)CN(C)Cc2ccc(F)cc2)c([N+](=O)[O-])c1` was 2.25%. The value for `CC(NC(=O)C(C)(C)C)C(c1cccs1)N1CCN(Cc2ccccc2)CC1` (stereo not drawn) was -0.04%; that for `O=C(CN1C(=O)COc2ccccc21)Nc1ccc(F)cc1` was 2.98%. The value for `Cc1nnc(SCC(=O)NNC(=O)c2ccc(Cl)cc2)n1CC1CCCO1` (stereo not drawn) was -0.27%; that for `COc1ccccc1CC(=O)Nc1ccc(S(=O)(=O)N2CCCC2)cc1` was 1%; that for `Cn1cc(CN2CCC(C(O)CCc3ccccc3)CC2)c(-c2ccccc2F)n1` (stereo not drawn) was -1.93%. For the compound `COc1ccc(N2c3ccccc3CN(Cc3ccccc3)[C@@H](C)[C@H]2Cc2ccc(-c3ccccc3)cc2)cc1`, the activation was -1.66%. Next, `CCOc1ccc(N=C2NC(=O)S/C2=C\c2ccc(O)cc2)cc1`: 11.2% (active); `COc1ccccc1C(=O)NC(=S)Nc1ccccc1N1CCCCC1`: 1.44%; `CCC(C(=O)NCc1ccccc1)n1c(Cc2cc(F)cc(F)c2)nc2ccccc21` (stereo not drawn): -1.34%. Next, `O=C(COC(=O)c1cc(S(=O)(=O)N2CCCCC2)ccc1Cl)NCc1ccco1`: 2.03%; `Cc1ccc(C(=O)NCCNC(=O)c2cnccn2)cc1`: -0.47%. Next, `COc1cccc(/C=C2\SC(=N)N(c3ccc(F)cc3)C2=O)c1`: 3.96%; `O=C(NNC(=O)c1cc(S(=O)(=O)N2CCCCC2)ccc1Cl)c1ccccc1O`: 11.9% (active). With `CCOC(=O)CCc1c(C)c2ccc(OCc3nn[nH]n3)c(C)c2oc1=O`, the activation was 3.81%.

On to `COc1ccccc1CNC(=O)C1CCN(S(=O)(=O)c2ccc3c(c2)OCCO3)CC1`, for which the activation is 0%. The value for `COc1cccc(-c2cnc(C(O)c3ccccc3OC)[nH]2)c1` (stereo not drawn) was 9.73% (active); that for `O=C1CCN(CCc2ccccc2)CCN1CCOc1ccccc1` was 0.26%. Next, `CN(C)c1ccc(NC(=O)CN2C3CCCC2CC(NC(=O)c2ccccc2)C3)cc1` (stereo not drawn): -2.32%; `C#CCOCCOCCOCCNc1nc(N2CCOCC2)nc(N2CCN(C(=O)[C@H](Cc3ccc(O)cc3)n3cc(CCO)nn3)CC2)n1`: -0.17%. The value for `Cc1nc2c(-c3ccc(F)cc3)c(C)nn2c(C)c1CCC(=O)N1CCN(c2ccccn2)CC1` was 1.67%; that for `COc1ccc(-c2oc3ncn(Cc4ccco4)c(=N)c3c2-c2ccc(OC)cc2)cc1` was 11.8% (active); that for `COCCNC(=O)C1CCN(C(=O)C2CC(=O)N(c3ccc(C)cc3)C2)CC1` (stereo not drawn) was 3.12%. As to `N#CCc1c[nH]c2ccc([N+](=O)[O-])cc12`, the activation is 1.86%. Next, `CC(=O)c1ccc2c(c1)OCCOCCOc1ccc(C(C)=O)cc1OCCOCCO2`: 1.09%; `CCCCCc1ccc(-c2ccc(OCC)cc2)nc1`: 1.61%; `CC1CCN(S(=O)(=O)c2ccc(S(=O)(=O)NCc3cccnc3)cc2)CC1`: 1.06%. The value for `COc1c(C)cc(C(O)c2ncc(-c3cccc(C(F)(F)F)c3)[nH]2)cc1C` (stereo not drawn) was -1.28%. Take `N#Cc1c(N2CCCCC2)nc(N)c2c(N)nc(SCC(=O)O)cc12`: the activation is 0.31%. Regarding `COc1ccccc1N1CCN(Cc2cc(OC)c3c(c2)OCO3)CC1`, the activation is 16.9% (active). Turning to `Cc1cc(C)c(C#N)c(SCc2ccccc2C(=O)O)n1`, the activation is 5.37%. The value for `COC(=O)COc1ccc2oc(=O)cc(C)c2c1` was -3.29%. The value for `COC(=O)C1CCN(C(=O)c2ccc3oc(Cc4ccc(Cl)cc4)nc3c2)CC1` was -1.37%; that for `Cc1cn(C2CC(O)C(CO)O2)c(=O)n(CCCc2ccccc2)c1=O` (stereo not drawn) was 1.94%; that for `Cc1noc(C)c1S(=O)(=O)NCCc1ccc(S(N)(=O)=O)cc1` was 13.7% (active).

`Cc1ccc(-c2cc(C(F)(F)F)n3ncc(C(=O)N4CCCCC4c4cccnc4)c3n2)cc1` (stereo not drawn): the activation was 0.13%. Next, `Cc1nc2nc(C)c(CCC(=O)N3CCN(c4ccccc4)CC3)c(C)n2n1`: 25.8% (active); `CCOC(=O)N1CCN(S(=O)(=O)c2ccc(-n3cnnn3)cc2)CC1`: -1.92%. Next, `Cc1ccc(SCC(=O)c2sc(-c3ccccc3)nc2C)cc1`: 4.57%. The value for `CCCCc1cc(=O)oc2cc(C)cc(OCc3nn[nH]n3)c12` was 23.1% (active). On to `Nc1ccc2c(c1)C(O)c1ccc(Cl)cc1-2` (stereo not drawn), for which the activation is -0.84%. Next, `CCCCCc1ccc(-c2cn(Cc3ccc4ccccc4c3)nn2)cc1`: 10.7% (active); `Cc1ccc(C(=O)COC(=O)CCCC(=O)NC2CCCCC2)cc1[N+](=O)[O-]`: -0.69%; `COc1cc(C(C)=O)ccc1OC(C)C(=O)Nc1ccc(S(=O)(=O)N2CCCC2)cc1` (stereo not drawn): 10% (active). The value for `COC(=O)[C@]12C[C@H](CC(=O)NCc3cccs3)C(=O)N(CCc3ccc(OC)c(OC)c3)C1=C[C@H](C(C)C)O[C@@H]2C1CC1` was -0.36%; that for `CCN(CC)S(=O)(=O)c1ccc(C(=O)N2CCN(C3=NS(=O)(=O)c4ccccc43)CC2)cc1` was -0.96%; that for `CCOc1cccc(NC(=O)C2CCCN(S(=O)(=O)c3ccc(OC)cc3)C2)c1` (stereo not drawn) was -2.33%. Turning to `COc1ccc(Cn2cc(COC(=O)N(C)Cc3ccccc3)nn2)cc1`, the activation was 0.33%. Next, `Nc1nc(SCC(=O)Nc2ccc(Cl)c([N+](=O)[O-])c2)n[nH]1`: 9.76% (active); `N#Cc1ccc(CSc2nnc3ccccn23)cc1`: -0.39%; `C=C(C)CNC(=S)N/N=C/c1ccccc1OCC(=O)O`: 8.68%. The value for `Cc1c(NC(=O)C(=O)N/N=C/c2cccs2)c(=O)n(-c2ccccc2)n1C` was -1.22%; that for `Cn1cc(CN2CCCC(CO)C2)c(-c2ccc(Oc3ccccc3)cc2)n1` (stereo not drawn) was 11.1% (active). The value for `COc1cc2c(=O)n(C)c3ccccc3c2cc1OC` was -0.16%; that for `CC(C)(C)OC(=O)N/N=C/c1cn(-c2ccccc2)nc1-c1cccnc1` was -1.28%.

As for `O=C(N=C1SC2CS(=O)(=O)CC2N1Cc1ccccc1)c1ccccc1` (stereo not drawn), the activation is 1.31%. As to `Cc1ccsc1C(=O)OCC(=O)NCCc1ccccc1`, the activation is 2.82%. The value for `O=C1CN(C(=O)COc2c(Cl)cccc2Cl)c2ccccc2N1` was -1.21%; that for `COc1ccc(C2c3ccc(O)cc3Oc3ncn(CCCO)c(=N)c32)cc1OC` (stereo not drawn) was 9.86% (active). For `Cc1nn(C)cc1S(=O)(=O)N1CCN(c2ccc(F)cc2)CC1`, the activation is 5.22%. The value for `CCOc1c(OC)cccc1C(=O)NCC1(c2ccccc2)CCCC1` was -2%; that for `COc1ccc(Cn2ccc3ccc(-c4ccc5ccn(Cc6ccccc6C)c5c4)cc32)cc1` was 2.53%; that for `CCOC(=O)c1cc(C(=O)Nc2ccc(S(=O)(=O)Nc3ccc(OC)cc3)cc2)nn1C` was -1.23%.

As to `CCC(C)[C@H]1COCCS(=O)(=O)N1Cc1ccc(C)cc1` (stereo partly drawn), the activation was 1.12%. `COc1cccc2cc(/C(C)=N/NC(=O)c3ccco3)oc12`: the activation was 1.86%. Next, `CCCCCCNS(=O)(=O)c1ccccc1Br`: -0.76%.

With `N#Cc1cccc(CN2CCC(=O)N(CCO)CC2)c1`, the activation was 14.7% (active).

Regarding `Cc1ccc(Sc2cc(C(=O)c3ccccc3C(=O)O)ccc2[N+](=O)[O-])cc1`, the activation was 1.71%. Next, `C(#CCN1CCOCC1)CCCN1CCOCC1`: 0.16%; `COc1ccc(C(=O)C(C)OC(=O)c2cccc(S(=O)(=O)Nc3c(C)n(C)n(-c4ccccc4)c3=O)c2)cc1` (stereo not drawn): 0.13%.
